Holding throughout (assay): DAPPL (digital affinity profiling via proximity ligation, sequencing); 10 mM Tris-HCl pH 7.5, 50 mM NaCl, 1 mM DTT, 4% glycerol, room temperature, 30 min; GST-TFs on glutathione beads, 16-mer random dsDNA library, 0.1% formaldehyde crosslink after washing; high values mean tight binding
Common to all, as to conditions: protein: recombinant; tags: N-terminal GST; dsDNA, one strand shown

For one test, the target named is T1, ELK1 (Homo sapiens, UniProt P19419 1-428).
T1 sequence: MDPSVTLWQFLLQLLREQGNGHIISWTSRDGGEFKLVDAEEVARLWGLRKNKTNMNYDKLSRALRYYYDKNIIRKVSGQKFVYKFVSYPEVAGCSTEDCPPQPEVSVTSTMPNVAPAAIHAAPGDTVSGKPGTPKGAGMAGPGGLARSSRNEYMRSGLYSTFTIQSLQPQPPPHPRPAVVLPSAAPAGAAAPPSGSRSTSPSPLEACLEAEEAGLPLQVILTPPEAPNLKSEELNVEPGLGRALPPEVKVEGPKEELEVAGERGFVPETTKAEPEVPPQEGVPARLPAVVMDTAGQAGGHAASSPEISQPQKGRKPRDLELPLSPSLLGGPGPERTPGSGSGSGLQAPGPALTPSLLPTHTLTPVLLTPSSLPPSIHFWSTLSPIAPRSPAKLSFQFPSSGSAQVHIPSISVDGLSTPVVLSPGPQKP
The method in brief:
(§1)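 GST fusions of human transcription factors were expressed in yeast and captured with glutathione beads. Once given DNA barcodes and pooled alongside a tag-only sample, they were incubated for 30 min at room temperature with 200 nmole of a random double-stranded 16-mer DNA library in Tris/NaCl/DTT/glycerol buffer, then washed, crosslinked (0.1% formaldehyde), proximity-ligated, PCR-amplified and sequenced on an Illumina NextSeq500. The binding signal of each hexamer is its read frequency for a factor divided by its frequency for the tag-only sample.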

In a further test the target is T2, GABPA (Homo sapiens, UniProt Q06546 1-454).
T2 sequence: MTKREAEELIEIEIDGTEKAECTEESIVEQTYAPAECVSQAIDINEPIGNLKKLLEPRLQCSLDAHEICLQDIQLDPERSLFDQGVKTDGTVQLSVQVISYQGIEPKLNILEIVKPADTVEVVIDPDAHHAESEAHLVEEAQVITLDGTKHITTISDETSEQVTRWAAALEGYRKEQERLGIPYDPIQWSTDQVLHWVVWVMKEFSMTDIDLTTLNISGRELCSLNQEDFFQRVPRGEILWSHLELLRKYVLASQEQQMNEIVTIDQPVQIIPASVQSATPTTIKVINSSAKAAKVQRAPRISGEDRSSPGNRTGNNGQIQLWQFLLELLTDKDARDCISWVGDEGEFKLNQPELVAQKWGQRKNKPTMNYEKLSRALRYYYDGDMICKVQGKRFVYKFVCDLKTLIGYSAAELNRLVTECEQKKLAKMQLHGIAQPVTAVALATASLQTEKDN
The method, boiled down:
as §1

The target of a further test is T3, ERG (Homo sapiens, UniProt P11308 1-479).
T3 sequence: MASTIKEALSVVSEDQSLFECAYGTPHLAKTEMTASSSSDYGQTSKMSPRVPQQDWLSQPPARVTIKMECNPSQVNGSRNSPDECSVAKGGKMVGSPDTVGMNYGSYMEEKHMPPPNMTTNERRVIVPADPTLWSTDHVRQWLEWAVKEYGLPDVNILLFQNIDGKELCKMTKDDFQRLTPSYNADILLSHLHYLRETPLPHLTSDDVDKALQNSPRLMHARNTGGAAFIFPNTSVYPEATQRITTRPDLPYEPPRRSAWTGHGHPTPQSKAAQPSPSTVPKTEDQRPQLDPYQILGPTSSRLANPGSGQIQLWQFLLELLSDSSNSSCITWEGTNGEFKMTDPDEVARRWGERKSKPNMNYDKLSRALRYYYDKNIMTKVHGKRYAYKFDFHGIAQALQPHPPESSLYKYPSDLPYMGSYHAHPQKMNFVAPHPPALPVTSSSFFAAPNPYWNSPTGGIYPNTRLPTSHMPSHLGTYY
The method in brief:
as §1

The target in another test is ELF1 (Homo sapiens, UniProt P32519 1-619). The method, boiled down:
as §1

Another test deals with T4, EHF (Homo sapiens, UniProt Q9NZC4 1-300).
T4 sequence: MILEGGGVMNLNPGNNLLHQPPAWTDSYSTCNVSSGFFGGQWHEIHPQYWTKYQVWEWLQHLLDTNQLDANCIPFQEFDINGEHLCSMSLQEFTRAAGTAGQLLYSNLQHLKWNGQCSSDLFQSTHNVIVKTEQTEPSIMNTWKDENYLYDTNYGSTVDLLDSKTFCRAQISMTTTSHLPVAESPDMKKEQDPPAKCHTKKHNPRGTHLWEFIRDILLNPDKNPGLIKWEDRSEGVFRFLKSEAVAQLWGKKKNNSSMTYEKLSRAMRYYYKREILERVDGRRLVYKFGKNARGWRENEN
The method, boiled down:
as §1

The target of another test is SPI1 (Homo sapiens, UniProt P17947 1-270). The method in brief:
as §1

A further test has as its target SPIB (Homo sapiens, UniProt Q01892 1-262). The method in brief:
as §1

For the next test, the target named is T5, FEV (Homo sapiens, UniProt Q99581 1-238).
T5 sequence: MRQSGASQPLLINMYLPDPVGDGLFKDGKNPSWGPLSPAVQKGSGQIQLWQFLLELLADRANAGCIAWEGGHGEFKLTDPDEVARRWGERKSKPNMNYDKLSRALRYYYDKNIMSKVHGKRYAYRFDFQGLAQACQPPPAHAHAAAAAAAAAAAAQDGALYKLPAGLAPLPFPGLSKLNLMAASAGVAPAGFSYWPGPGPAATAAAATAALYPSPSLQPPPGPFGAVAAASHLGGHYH
The method, boiled down: as §1

Another test addresses ETV5 (Homo sapiens, UniProt P41161 1-510). The method in brief:
as §1

Another test addresses ELF4 (Homo sapiens, UniProt Q99607 1-663). The method, boiled down:
as §1

In a further test the target is T6, ETV2 (Homo sapiens, UniProt O00321 1-342).
T6 sequence: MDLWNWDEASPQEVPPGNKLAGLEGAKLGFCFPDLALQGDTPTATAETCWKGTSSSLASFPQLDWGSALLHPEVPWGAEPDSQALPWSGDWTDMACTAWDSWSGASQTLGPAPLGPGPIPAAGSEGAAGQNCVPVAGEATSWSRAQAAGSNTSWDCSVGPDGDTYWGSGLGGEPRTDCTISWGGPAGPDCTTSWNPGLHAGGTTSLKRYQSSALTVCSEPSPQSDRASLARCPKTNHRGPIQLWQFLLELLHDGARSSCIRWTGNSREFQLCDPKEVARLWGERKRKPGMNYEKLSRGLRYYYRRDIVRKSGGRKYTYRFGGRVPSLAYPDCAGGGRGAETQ
The method in brief:
as §1

The target in a further test is T7, ELF3 (Homo sapiens, UniProt P78545 1-371).
T7 sequence: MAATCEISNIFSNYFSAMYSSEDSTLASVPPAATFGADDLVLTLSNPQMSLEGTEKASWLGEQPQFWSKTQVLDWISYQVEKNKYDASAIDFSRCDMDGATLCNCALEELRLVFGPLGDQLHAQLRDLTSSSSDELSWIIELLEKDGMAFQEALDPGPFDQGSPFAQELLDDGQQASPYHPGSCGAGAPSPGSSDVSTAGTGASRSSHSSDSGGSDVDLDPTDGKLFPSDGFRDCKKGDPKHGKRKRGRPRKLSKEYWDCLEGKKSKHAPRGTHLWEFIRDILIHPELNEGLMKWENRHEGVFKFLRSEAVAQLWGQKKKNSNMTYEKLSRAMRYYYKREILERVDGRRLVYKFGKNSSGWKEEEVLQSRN
The method in brief:
as §1

The target of another test is ETV1 (Homo sapiens, UniProt P50549 1-477). The method, boiled down:
as §1

In the next test the target is T8, ERF (Homo sapiens, UniProt P50548 1-548).
T8 sequence: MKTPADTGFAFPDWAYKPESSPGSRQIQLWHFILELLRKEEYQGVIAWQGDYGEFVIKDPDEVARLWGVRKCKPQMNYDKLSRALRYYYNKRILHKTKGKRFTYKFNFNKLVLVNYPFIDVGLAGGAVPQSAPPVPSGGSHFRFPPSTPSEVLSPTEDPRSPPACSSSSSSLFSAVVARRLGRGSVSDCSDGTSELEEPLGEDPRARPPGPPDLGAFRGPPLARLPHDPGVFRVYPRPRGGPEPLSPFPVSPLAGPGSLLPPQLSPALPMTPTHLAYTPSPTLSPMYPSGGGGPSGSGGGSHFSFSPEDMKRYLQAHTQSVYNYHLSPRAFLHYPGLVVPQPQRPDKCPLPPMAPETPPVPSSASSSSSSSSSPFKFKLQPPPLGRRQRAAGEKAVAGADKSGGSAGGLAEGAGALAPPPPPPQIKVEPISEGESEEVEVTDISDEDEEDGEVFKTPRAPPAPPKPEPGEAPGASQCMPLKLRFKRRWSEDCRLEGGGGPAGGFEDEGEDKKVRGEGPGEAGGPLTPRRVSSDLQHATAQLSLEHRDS
The method in brief:
as §1

The next test deals with T9, ETV3L (Homo sapiens, UniProt Q6ZN32 1-361).
T9 sequence: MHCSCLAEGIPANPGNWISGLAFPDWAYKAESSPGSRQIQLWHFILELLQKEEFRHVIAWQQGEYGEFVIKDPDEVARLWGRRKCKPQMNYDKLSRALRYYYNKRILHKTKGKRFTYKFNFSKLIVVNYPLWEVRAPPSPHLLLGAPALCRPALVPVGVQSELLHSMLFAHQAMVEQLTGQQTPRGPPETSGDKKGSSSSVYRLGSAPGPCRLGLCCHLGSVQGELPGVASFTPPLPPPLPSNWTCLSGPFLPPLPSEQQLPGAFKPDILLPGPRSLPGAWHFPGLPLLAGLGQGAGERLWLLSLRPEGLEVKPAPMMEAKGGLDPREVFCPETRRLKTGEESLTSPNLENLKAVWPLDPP
The method, boiled down:
as §1

In a further test the target is T10, ETS2 (Homo sapiens, UniProt P15036 1-469).
T10 sequence: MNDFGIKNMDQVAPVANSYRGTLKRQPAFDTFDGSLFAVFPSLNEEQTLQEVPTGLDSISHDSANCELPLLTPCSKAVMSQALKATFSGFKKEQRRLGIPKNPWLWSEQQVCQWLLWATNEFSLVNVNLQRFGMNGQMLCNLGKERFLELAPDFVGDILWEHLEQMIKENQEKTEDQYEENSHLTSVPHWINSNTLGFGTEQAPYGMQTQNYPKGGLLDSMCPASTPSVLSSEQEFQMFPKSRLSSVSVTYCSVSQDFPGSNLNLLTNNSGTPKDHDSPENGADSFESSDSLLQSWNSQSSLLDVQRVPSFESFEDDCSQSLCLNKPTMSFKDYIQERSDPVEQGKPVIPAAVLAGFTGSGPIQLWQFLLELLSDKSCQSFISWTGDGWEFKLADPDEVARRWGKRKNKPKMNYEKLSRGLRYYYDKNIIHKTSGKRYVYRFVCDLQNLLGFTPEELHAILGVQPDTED
The method in brief:
as §1

A further test concerns the target T11, ETV7 (Homo sapiens, UniProt Q9Y603 1-341).
T11 sequence: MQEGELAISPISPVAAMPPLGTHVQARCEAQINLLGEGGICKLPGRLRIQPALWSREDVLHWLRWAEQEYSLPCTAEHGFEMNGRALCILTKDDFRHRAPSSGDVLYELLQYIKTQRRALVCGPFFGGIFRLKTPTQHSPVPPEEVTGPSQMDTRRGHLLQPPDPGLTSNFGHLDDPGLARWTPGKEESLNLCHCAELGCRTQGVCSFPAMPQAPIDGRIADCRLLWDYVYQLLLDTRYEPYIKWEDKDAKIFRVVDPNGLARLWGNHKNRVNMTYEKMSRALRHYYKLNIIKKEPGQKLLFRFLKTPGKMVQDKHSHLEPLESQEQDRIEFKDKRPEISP
The method in brief: as §1

The target in the next test is T12, ETV3 (Homo sapiens, UniProt P41162-2 1-143).
T12 sequence: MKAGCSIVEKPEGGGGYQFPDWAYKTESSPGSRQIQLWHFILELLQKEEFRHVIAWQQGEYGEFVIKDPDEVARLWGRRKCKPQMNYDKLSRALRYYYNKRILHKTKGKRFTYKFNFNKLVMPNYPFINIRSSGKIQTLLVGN
The method, boiled down:
as §1

The target of the next test is ETV6 (Homo sapiens, UniProt P41212 1-452). The method, boiled down: as §1
Chain of ETV6 (P41212 whole entry): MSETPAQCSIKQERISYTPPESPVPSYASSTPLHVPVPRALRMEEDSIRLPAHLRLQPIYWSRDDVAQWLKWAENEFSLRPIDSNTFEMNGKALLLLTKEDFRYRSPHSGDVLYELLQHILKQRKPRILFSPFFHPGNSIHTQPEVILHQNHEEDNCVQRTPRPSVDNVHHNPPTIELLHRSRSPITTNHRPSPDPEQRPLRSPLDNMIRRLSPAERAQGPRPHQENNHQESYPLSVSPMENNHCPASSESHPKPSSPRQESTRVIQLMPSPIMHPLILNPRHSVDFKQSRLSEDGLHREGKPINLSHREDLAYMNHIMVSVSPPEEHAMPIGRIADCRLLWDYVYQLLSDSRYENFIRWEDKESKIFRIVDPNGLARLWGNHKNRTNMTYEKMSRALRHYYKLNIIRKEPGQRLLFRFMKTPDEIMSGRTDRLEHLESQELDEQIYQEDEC

Chain of ETV5 (P41161 whole entry): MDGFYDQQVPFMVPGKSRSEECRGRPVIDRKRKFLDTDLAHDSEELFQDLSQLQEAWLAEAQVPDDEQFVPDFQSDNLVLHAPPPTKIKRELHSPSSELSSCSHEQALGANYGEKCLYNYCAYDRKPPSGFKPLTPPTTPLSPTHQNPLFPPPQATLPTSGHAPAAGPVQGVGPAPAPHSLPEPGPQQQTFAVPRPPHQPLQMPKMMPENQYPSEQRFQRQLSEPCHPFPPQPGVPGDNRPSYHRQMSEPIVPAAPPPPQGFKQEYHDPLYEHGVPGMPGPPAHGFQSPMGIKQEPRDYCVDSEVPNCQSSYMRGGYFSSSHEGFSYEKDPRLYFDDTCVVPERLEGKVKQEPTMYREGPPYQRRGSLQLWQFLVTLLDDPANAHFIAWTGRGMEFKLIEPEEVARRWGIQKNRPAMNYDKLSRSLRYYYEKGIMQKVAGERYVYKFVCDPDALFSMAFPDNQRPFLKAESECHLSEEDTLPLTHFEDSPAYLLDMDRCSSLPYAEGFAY
Chain of ETV1 (P50549 whole entry): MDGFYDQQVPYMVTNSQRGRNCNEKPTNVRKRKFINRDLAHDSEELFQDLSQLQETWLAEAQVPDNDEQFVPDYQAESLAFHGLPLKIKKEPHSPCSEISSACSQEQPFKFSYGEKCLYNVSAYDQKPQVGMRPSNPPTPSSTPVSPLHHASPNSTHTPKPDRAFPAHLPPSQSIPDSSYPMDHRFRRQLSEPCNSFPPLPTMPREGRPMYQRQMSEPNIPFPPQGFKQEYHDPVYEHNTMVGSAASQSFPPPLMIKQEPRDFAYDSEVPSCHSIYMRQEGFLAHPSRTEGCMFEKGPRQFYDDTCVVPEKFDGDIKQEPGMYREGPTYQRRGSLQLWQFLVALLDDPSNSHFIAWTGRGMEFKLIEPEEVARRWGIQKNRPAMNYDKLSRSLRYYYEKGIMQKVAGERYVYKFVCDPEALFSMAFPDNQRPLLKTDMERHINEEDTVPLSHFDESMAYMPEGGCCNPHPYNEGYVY
Chain of ELF4 (Q99607 whole entry): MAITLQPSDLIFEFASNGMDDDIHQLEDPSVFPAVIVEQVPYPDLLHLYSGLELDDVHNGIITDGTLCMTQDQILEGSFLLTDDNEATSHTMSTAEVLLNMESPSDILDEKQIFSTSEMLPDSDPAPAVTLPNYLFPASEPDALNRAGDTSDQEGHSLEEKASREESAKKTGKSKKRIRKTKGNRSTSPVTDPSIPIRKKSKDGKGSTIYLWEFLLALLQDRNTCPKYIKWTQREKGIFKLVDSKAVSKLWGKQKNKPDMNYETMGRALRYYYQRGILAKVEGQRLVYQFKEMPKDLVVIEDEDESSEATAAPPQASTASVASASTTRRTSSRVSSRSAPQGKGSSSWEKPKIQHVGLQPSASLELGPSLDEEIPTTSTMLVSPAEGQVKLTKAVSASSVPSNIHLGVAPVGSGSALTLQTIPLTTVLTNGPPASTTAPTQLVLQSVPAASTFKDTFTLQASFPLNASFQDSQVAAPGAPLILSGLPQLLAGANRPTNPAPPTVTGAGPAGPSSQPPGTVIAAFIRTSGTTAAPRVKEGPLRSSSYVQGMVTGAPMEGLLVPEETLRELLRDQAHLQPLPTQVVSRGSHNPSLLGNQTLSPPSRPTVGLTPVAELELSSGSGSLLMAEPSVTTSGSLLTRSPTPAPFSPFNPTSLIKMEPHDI
Chain of SPIB (Q01892 whole entry): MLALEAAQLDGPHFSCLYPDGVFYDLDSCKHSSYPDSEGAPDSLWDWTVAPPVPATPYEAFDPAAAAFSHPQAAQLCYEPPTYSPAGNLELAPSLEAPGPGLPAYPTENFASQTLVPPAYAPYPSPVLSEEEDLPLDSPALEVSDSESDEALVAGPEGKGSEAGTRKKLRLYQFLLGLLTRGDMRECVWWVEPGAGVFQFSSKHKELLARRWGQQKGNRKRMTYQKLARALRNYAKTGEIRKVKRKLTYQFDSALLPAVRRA
Chain of ELF1 (P32519 whole entry): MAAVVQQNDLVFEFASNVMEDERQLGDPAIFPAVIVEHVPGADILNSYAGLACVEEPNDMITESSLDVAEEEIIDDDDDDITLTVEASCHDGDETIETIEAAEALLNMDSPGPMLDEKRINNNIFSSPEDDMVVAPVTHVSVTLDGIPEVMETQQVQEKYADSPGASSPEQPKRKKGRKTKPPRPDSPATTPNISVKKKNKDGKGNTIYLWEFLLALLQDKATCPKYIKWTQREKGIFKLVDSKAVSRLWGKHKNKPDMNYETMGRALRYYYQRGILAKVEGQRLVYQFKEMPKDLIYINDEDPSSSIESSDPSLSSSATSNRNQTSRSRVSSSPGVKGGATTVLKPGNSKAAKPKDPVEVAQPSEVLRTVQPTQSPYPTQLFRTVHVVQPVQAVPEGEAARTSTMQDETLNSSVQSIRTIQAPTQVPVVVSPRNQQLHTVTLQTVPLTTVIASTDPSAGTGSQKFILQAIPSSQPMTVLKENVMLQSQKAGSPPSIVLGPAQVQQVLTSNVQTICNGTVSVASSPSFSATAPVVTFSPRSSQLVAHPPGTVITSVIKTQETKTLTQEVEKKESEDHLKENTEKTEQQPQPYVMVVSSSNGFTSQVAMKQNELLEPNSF

For the sequence TGCGCC, the binding signal in the test with ELK1 is 1.21 fold enrichment (6-mer frequency, TF over GST control); with GABPA it was 1.19 fold enrichment (6-mer frequency, TF over GST control); with ERG, 1.2 fold enrichment (6-mer frequency, TF over GST control); with ELF1, 1.14 fold enrichment (6-mer frequency, TF over GST control); with EHF, 1.08 fold enrichment (6-mer frequency, TF over GST control); in the test with SPI1, 1.22 fold enrichment (6-mer frequency, TF over GST control). In addition, the binding signal in the test with SPIB is 1.27 fold enrichment (6-mer frequency, TF over GST control); with FEV, 1.16 fold enrichment (6-mer frequency, TF over GST control); with ETV5, 1.04 fold enrichment (6-mer frequency, TF over GST control); in the test with ELF4, 1.19 fold enrichment (6-mer frequency, TF over GST control); with ETV2 it was 1.18 fold enrichment (6-mer frequency, TF over GST control); with ELF3, 1.03 fold enrichment (6-mer frequency, TF over GST control). Further, the binding signal in the test with ETV1 was 1.23 fold enrichment (6-mer frequency, TF over GST control); with ERF, 1.12 fold enrichment (6-mer frequency, TF over GST control); in the test with ETV3L it was 1.27 fold enrichment (6-mer frequency, TF over GST control); in the test with ETS2, 1.14 fold enrichment (6-mer frequency, TF over GST control); with ETV7 it was 1.09 fold enrichment (6-mer frequency, TF over GST control); with ETV3, 1.15 fold enrichment (6-mer frequency, TF over GST control). Further, the binding signal with ETV6 was 1.27 fold enrichment (6-mer frequency, TF over GST control).

The values are drawn from PMC7862700, “An all-to-all approach to the identification of sequence-specific readers for epigenetic DNA modifications on cytosine”.
